# Data from a collection of fitness landscapes (doi:10.1126/science.1257360).
# In all, about 140,000 sequences were measured (“enrichment ratio after two sorts for PhoP signalling”: median about 0, highest 2% from about 11 on). The list comes from a sample in which the highest values are over-represented; it also holds similar and randomly drawn sequences.
# B1: PhoQ; a variant is named by its letters at X, in order, P23837 (parent)
# chain: MKKLLRLFFPLSLRVRFLLATAAVVLVLSLAYGMVALIGYSVSFDKTTFRLLRGESNLFYTLAKWENNKLHVELPENIDKQSPTMTLIYDENGQLLWAQRDVPWLMKMIQPDWLKSNGFHEIEADVNDTSLLLSGDHSIQQQLQEVREDDDDAEMTHSVAVNVYPATSRMPKLTIVVVDTIPVELKSSYMVWSWFIYVLSANLLLVIPLLWVAAWWSLRPIEALAKEVRELEEHNRELLNPATTRELTSLVRNLNRLLKSERERYDKYRTTLTDLTHSLKTPLXXLQXXLRSLRSEKMSVSDAEPVMLEQISRISQQIGYYLHRASMRGGTLLSRELHPVAPLLDNLTSALNKVYQRKGVNISLDISPEISFVGEQNDFVEVMGNVLDNACKYCLEFVEISARQTDEHLYIVVEDDGPGIPLSKREVIFDRGQRVDTLRPGQGVGLAVAREITEQYEGKIVAGESMLGGARMEVIFGRQHSAPKDE
# Variants of: B1
# Assay: enrichment ratio after two sorts for PhoP signalling (ratio (wild type AVST 3.29)); higher = more functional
# Settings: with PhoP (E. coli)
row,Variant,enrichment ratio
1,YVFQ,≤ 0.25
2,IQHV,≤ 0.25
3,PPCA,≤ 0.25
4,ETDW,≤ 0.25
5,MNTC,≤ 0.25
6,MNTS,≤ 0.25
7,MNTM,18.9
8,MNTI,13.1
9,TNRM,≤ 0.25
10,MLTM,4.75
11,TNTM,31.2
12,MNWM,4.81
13,TNCL,0.276
14,KHVC,≤ 0.25
15,QGRV,≤ 0.25
16,HNCH,≤ 0.25
17,VGDV,≤ 0.25
18,NEGH,≤ 0.25
19,SRIQ,≤ 0.25
20,SGKA,≤ 0.25
21,TGMQ,≤ 0.25
22,SGIE,≤ 0.25
23,SGGK,≤ 0.25
24,SGIQ,11.9
25,SGGA,8.12
26,SGGQ,14.9

row,Variant,enrichment ratio
1,SGDS,≤ 0.25
2,SGHP,≤ 0.25
3,SGSQ,12.9
4,SGMQ,15.4
5,AGYL,4.28
6,QKLN,≤ 0.25
7,QYFC,≤ 0.25
8,SGFQ,2.13
9,EDPV,≤ 0.25
10,PQAT,≤ 0.25
11,TEML,28.6
12,FAML,6.33
13,VRML,≤ 0.25
14,MKML,≤ 0.25
15,MAKL,≤ 0.25
16,TKML,19.2
17,PTML,≤ 0.25
18,MEML,12
19,VKML,≤ 0.25
20,HKML,≤ 0.25
21,MAML,25.7
22,NRML,≤ 0.25
23,SWHC,≤ 0.25
24,WHRD,≤ 0.25
25,PISS,≤ 0.25
26,LFSF,≤ 0.25

row,Variant,enrichment ratio
1,RFYN,≤ 0.25
2,DIQW,≤ 0.25
3,IIYH,≤ 0.25
4,MIML,14
5,MCML,17.5
6,MMML,≤ 0.25
7,MIRL,≤ 0.25
8,MTML,4.85
9,MIWL,3.25
10,KEPP,≤ 0.25
11,HSFC,≤ 0.25
12,TLKM,≤ 0.25
13,CNFF,≤ 0.25
14,QNDV,≤ 0.25
15,MFMM,≤ 0.25
16,MGDH,≤ 0.25
17,MGAM,14.1
18,MGMM,37.6
19,HFMM,≤ 0.25
20,MGTM,13.6
21,MGTA,≤ 0.25
22,MGTH,≤ 0.25
23,MGTC,0.695
24,MGTS,≤ 0.25
25,MGTI,12.5
26,MGCK,3.89

row,Variant,enrichment ratio
1,HMRE,≤ 0.25
2,WQTY,≤ 0.25
3,YKIG,≤ 0.25
4,VGNS,≤ 0.25
5,HWDL,≤ 0.25
6,SSRL,≤ 0.25
7,YEQT,≤ 0.25
8,LCHM,≤ 0.25
9,MVGN,10.6
10,IKTK,≤ 0.25
11,MGDM,≤ 0.25
12,MGWM,21
13,MGGM,9.49
14,SNTF,12.1
15,SITF,11.8
16,SSTF,7.3
17,LLTF,≤ 0.25
18,KATF,≤ 0.25
19,LNTF,≤ 0.25
20,SRTF,≤ 0.25
21,SLTF,12.2
22,KYTF,≤ 0.25
23,WLTF,≤ 0.25
24,NATF,≤ 0.25
25,SATF,11.2
26,LNWL,≤ 0.25

row,Variant,enrichment ratio
1,ERPG,≤ 0.25
2,NYCA,≤ 0.25
3,IDCL,≤ 0.25
4,VING,≤ 0.25
5,WSTV,≤ 0.25
6,KSQL,≤ 0.25
7,DWQL,≤ 0.25
8,SPQL,≤ 0.25
9,TSQL,14
10,NMQL,≤ 0.25
11,NVQL,≤ 0.25
12,LAQL,≤ 0.25
13,TVQL,16.7
14,TQQL,11.6
15,HAQL,≤ 0.25
16,MMQL,≤ 0.25
17,TMQL,12.8
18,NGLW,≤ 0.25
19,YAWN,≤ 0.25
20,QRCA,≤ 0.25
21,FANK,≤ 0.25
22,PWMR,≤ 0.25
23,YMPP,≤ 0.25
24,PLMP,≤ 0.25
25,FLRE,≤ 0.25
26,MFVW,≤ 0.25

row,Variant,enrichment ratio
1,LQNW,≤ 0.25
2,YAQL,≤ 0.25
3,TNQL,12.7
4,LNQL,≤ 0.25
5,TKQL,23.2
6,MNQL,≤ 0.25
7,NAQL,≤ 0.25
8,KLQL,≤ 0.25
9,KAQL,1.07
10,TLQL,13
11,WFHV,≤ 0.25
12,AFMF,≤ 0.25
13,WQHR,≤ 0.25
14,AKRK,≤ 0.25
15,NEEV,≤ 0.25
16,KMSL,≤ 0.25
17,KMEI,≤ 0.25
18,KMEC,≤ 0.25
19,TMEI,17.7
20,TMEC,11.9
21,NMSL,≤ 0.25
22,TMEV,25
23,TMSL,13.1
24,TMFV,0.532
25,DMEI,≤ 0.25
26,NEEC,≤ 0.25

row,Variant,enrichment ratio
1,IVWG,≤ 0.25
2,GKHD,≤ 0.25
3,RMMR,≤ 0.25
4,VNCL,4.33
5,RQDI,≤ 0.25
6,MCGY,≤ 0.25
7,DMHL,≤ 0.25
8,TMWL,≤ 0.25
9,MMHL,1.34
10,TMHL,11.6
11,TMEL,15.3
12,TMGL,7.75
13,HEGR,≤ 0.25
14,IMAF,≤ 0.25
15,LWKN,≤ 0.25
16,VRPW,≤ 0.25
17,HNFA,≤ 0.25
18,TPCH,≤ 0.25
19,VYYN,≤ 0.25
20,VLGI,≤ 0.25
21,STCN,8.56
22,GLCI,9.01
23,CLCN,23.2
24,ELCN,≤ 0.25
25,WLCN,≤ 0.25
26,SLCN,11.5

row,Variant,enrichment ratio
1,THCN,4.64
2,CLLN,≤ 0.25
3,GLLN,≤ 0.25
4,GLCN,12.8
5,SHLN,2.15
6,SHCN,13.2
7,VNQW,≤ 0.25
8,HNQK,≤ 0.25
9,YVDP,≤ 0.25
10,RGYW,≤ 0.25
11,TCKY,≤ 0.25
12,SICN,20.7
13,SVNL,≤ 0.25
14,SSCN,16.9
15,TSCN,26.6
16,SVCN,19.4
17,NSCN,≤ 0.25
18,FSCN,≤ 0.25
19,KYCN,≤ 0.25
20,SILN,8.2
21,KSCN,≤ 0.25
22,SSLN,6.84
23,SVLN,7.1
